SMILES strings stand for the structures. About 79,000 compounds went through this panel and 15% of them were active in at least one assay; those are over-represented in the sample as a whole. Values without a mark were called inactive. Calls of active or inactive are those of the source. No stated cut-off is given here; in the data, active means growth inhibition above about 70%; inactive means the rest.

Among the data in PubChem BioAssay (NCI) are growth inhibition values, retold here.

Assay [1] is described as follows: NCI Yeast Anticancer Drug Screen. Data for the rad50 strain (AID 155).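 Further: 0% = growth of vehicle-only cultures of the same strain.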 To be noted: S. cerevisiae rad50 strain growth inhibition; at 50.0 µM; hits give high values. The gist of the method: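 Growth of the mutant yeast was measured after compound exposure and referenced to vehicle-treated cultures.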
Assay [2] is described as follows: NCI Yeast Anticancer Drug Screen. Data for the mec2-1 strain (AID 157). The following applies: S. cerevisiae mec2-1 strain, at 50.0 µM, hits give high values. The gist of the method:
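Mutant yeast (mec2-1) grown with compound; growth inhibition relative to vehicle control reported.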

Assay [3] in a line: NCI Yeast Anticancer Drug Screen. Data for the sgs1 mgt1 strain (AID 161).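 Further: 0% = growth of cultures given vehicle only.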 To be noted: S. cerevisiae sgs1 mgt1 strain, at 50.0 µM, hits give high values. The method, boiled down: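 Yeast cells carrying a defined DNA-repair defect were exposed to test compounds. Growth inhibition was measured relative to vehicle-treated controls.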
Assay [4] in a line: NCI Yeast Anticancer Drug Screen. Data for the cln2 rad14 strain (AID 165).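 Further: 0% = growth equal to vehicle treated cultures.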 The following applies: S. cerevisiae cln2 rad14 strain, at 50.0 µM, hits give high values. The gist of the method: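 Readout is yeast growth inhibition versus vehicle-treated controls, using a strain with cln2 and rad14 alterations exposed to compound.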
Assay [5] can be described thus: NCI Yeast Anticancer Drug Screen. Data for the bub3 strain (AID 167). The following applies: S. cerevisiae bub3 mutant strain, at 50.0 µM, hits give high values. The method, boiled down: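 Whole-cell yeast assay. The mutant strain was incubated with compounds, and growth inhibition was determined by comparison with vehicle-treated cells.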
The nature of assay [6]: NCI Yeast Anticancer Drug Screen. Data for the mlh1 rad18 strain (AID 175). To be noted: S. cerevisiae mlh1 rad18 strain growth inhibition; at 50.0 µM; hits give high values. The gist of the method: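 Genetically defined yeast (DNA repair-deficient) exposed to compounds; growth inhibition determined relative to vehicle.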

Consider `O=C1CC2(CCCC2)CC(=O)N1`, for which the growth inhibition is -11.2% in assay [1]; -11.4% in assay [2]; -15.6% in assay [3]; -29.4% in assay [4]; 6.4% in assay [5]; -8.1% in assay [6].

On to `Cc1cccc(CN(C)Cc2cc(Cl)cc(C)c2O)c1O`, for which the growth inhibition in assay [1] was 14.8%; in assay [2] it was -1.6%; in assay [3] it was 1.1%; in assay [4] it was -36%; in assay [5], -1.25%; in assay [6], 4.15%.

As for `CCCSc1nc2c(c(=O)n(C)c(=O)n2C)n1C`, the growth inhibition in assay [1] is 7.85%; in assay [2] it was 15.2%; in assay [3] it was 10.2%; in assay [4] it was -9.3%; in assay [5] it was 9.15%; in assay [6], 6.5%.

For the compound `OCC1OC(n2c(=S)[nH]c3ccccc32)C(O)C1O` (centres undefined), the growth inhibition was 9.4% in assay [1]; -0.9% in assay [2]; 5.4% in assay [3]; 1.2% in assay [4]; 4.4% in assay [5]; 7.4% in assay [6].

In the case of `CCCCCCCCCCCCCCCCS(=O)(=O)N/N=C(/c1cccc(N)c1)N1CCOCC1`, the growth inhibition in assay [1] is -29.6%; in assay [2], -40.8%; in assay [3], -13.2%; in assay [4], 4.2%; in assay [5] it was -7.75%; in assay [6] it was -21.2%.

Regarding `CC1CNC(=O)C(=O)N1` (centres undefined), the growth inhibition in assay [1] is -14.7%; in assay [2], -1.8%; in assay [3], 1.75%; in assay [4], -13.4%; in assay [5], -10.9%; in assay [6], -8.05%.

Consider `Clc1cccc2nc(-c3ccccn3)n(CCc3ccncc3)c12`, for which the growth inhibition in assay [1] was 90% (active); in assay [2], 51.1%; in assay [3], 84.7% (active); in assay [4] it was 60.6%; in assay [5], 74.7% (active); in assay [6] it was 86.2% (active).

For the compound `COC(=O)C12CCC(C(=O)OC)(CC1)n1c(=O)n(-c3ccccc3)c(=O)n12`, the growth inhibition was -4.8% in assay [1]; -5.15% in assay [2]; -7.7% in assay [3]; -16.8% in assay [4]; -1.85% in assay [5]; -7.15% in assay [6].

As to `COC(=O)C(CC(=O)c1ccc2ccccc2c1)OC` (centres undefined), the growth inhibition was -1.85% in assay [1]; -9.1% in assay [2]; 7.2% in assay [3]; -76.7% in assay [4]; 6.35% in assay [5]; -9.55% in assay [6].

`COc1cc2c(cc1OC)C(=O)/C(=C/c1ccccc1)C2`: the growth inhibition was -16.4% in assay [1]; -0.85% in assay [2]; -6.4% in assay [3]; 15.2% in assay [4]; 36% in assay [5]; 9.6% in assay [6].

For `CN1CCC2(CC1)C(=NC1CCCCC1)NC(=O)N2c1ccccc1`, the growth inhibition was -26.4% in assay [1]; -6.15% in assay [2]; -5.45% in assay [3]; 1.1% in assay [4]; 6.6% in assay [5]; 3.7% in assay [6].

With `CC(=O)NC1(C)CC[C@H]2CC1C(C)=NC2(C)C` (some centres undefined), the growth inhibition is -13.2% in assay [1]; -3.95% in assay [2]; -6.9% in assay [3]; 2.85% in assay [4]; -8.15% in assay [5]; -14.3% in assay [6].

Turning to `Nc1cc(Cl)c(N(CCO)C2=NCCN2)c(Cl)c1`, the growth inhibition in assay [1] was 3.8%; in assay [2] it was -3.25%; in assay [3] it was 3.05%; in assay [4], -12.2%; in assay [5] it was 1.3%; in assay [6], -5.75%.

For `CCOC(=O)CC[C@@H](NC(=O)c1ccc(NCc2ccc3nc(OC)c(OC)nc3c2)cc1)C(=O)OCC`, the growth inhibition in assay [1] was 2.7%; in assay [2] it was -10.2%; in assay [3] it was -4.15%; in assay [4], -9.55%; in assay [5], 15.8%; in assay [6], -13.4%.

For the compound `C/C(=N\NC(=O)C[N+](C)(C)C)c1sc(-c2cccnc2)nc1C`, the growth inhibition in assay [1] is 5.4%; in assay [2], -26.1%; in assay [3], 6.5%; in assay [4] it was 20.9%; in assay [5], -4.4%; in assay [6], -4.05%.

Regarding `c1ccc(C(SN=C2CCCCC2)(c2ccccc2)c2ccccc2)cc1`, the growth inhibition in assay [1] is -4.35%; in assay [2], -2.6%; in assay [3], -25.6%; in assay [4], 10.9%; in assay [5], -1.2%; in assay [6], -13.1%.

`O=C(O)c1cc(Br)c(O)cc1O`: the growth inhibition was -11.4% in assay [1]; -17.6% in assay [2]; -3.35% in assay [3]; 9.35% in assay [4]; -5.25% in assay [5]; 7% in assay [6].

Consider `O=CN1CCN(C=S)CC1`, for which the growth inhibition in assay [1] is -14%; in assay [2], -10.2%; in assay [3], -9.9%; in assay [4], 3.75%; in assay [5], 2.6%; in assay [6], -15.4%.

With `Cc1cccc(C(O)c2ccccn2)c1O` (centres undefined), the growth inhibition in assay [1] is -3.85%; in assay [2] it was -4.45%; in assay [3] it was -6.8%; in assay [4] it was -4.45%; in assay [5] it was -3.8%; in assay [6], 3.1%.

`CC1(C)CC2(C)OC3(C)CC(C)(C)OC3(C)OC2(C)O1` (centres undefined): the growth inhibition in assay [1] is 0.05%; in assay [2] it was 6.45%; in assay [3] it was 8.55%; in assay [4], -34.2%; in assay [5] it was 22.4%; in assay [6], -10.3%.

Take `Cc1cn(C2CC(N=[N+]=[N-])C(CO)O2)c(=O)[nH]c1=O` (centres undefined): the growth inhibition in assay [1] is -0.7%; in assay [2] it was -0.4%; in assay [3] it was -39.5%; in assay [4], 14.1%; in assay [5], 0.05%; in assay [6], -15.6%.

Consider `CC(C)(C)N1COCC(COc2ccc(Cl)cc2)OC1` (centres undefined), for which the growth inhibition in assay [1] was -13.3%; in assay [2], -3.5%; in assay [3], 4.95%; in assay [4] it was 11.4%; in assay [5], -16.1%; in assay [6], 24.8%.

Consider `CSc1nc(NC2OC(CO)C(O)C(O)C2O)cc(=O)[nH]1` (centres undefined), for which the growth inhibition is 3.5% in assay [1]; 4.2% in assay [2]; 2.85% in assay [3]; -9.8% in assay [4]; 7.5% in assay [5]; -2.9% in assay [6].

For the compound `CC(=O)Nc1ccc[n+](C)c1`, the growth inhibition is 0.65% in assay [1]; 17.9% in assay [2]; -6.9% in assay [3]; -3.3% in assay [4]; 33.3% in assay [5]; -1.95% in assay [6].

For the compound `O=C1OCCC1n1cc(F)c(=O)[nH]c1=O` (centres undefined), the growth inhibition in assay [1] was 3.15%; in assay [2], -5.3%; in assay [3], -3.45%; in assay [4], -39%; in assay [5], -20.2%; in assay [6] it was -2%.

Regarding `CN(C)C(=N/O)/C(=N\O)N(C)C`, the growth inhibition is -5.05% in assay [1]; -25% in assay [2]; -23.1% in assay [3]; -6.35% in assay [4]; -23.8% in assay [5]; -0.2% in assay [6].

Take `O=C(/C=C/c1ccco1)c1ccc(NCc2nc3ccccc3[nH]2)cc1`: the growth inhibition in assay [1] is 40.2%; in assay [2] it was -7%; in assay [3], 41.5%; in assay [4], 33.9%; in assay [5] it was 13.8%; in assay [6] it was 25.8%.

For `COc1cc2cccc(NC(=O)c3cc(OC)c(OC)c(OC)c3Br)c2cc1OC`, the growth inhibition in assay [1] was 31.4%; in assay [2] it was 12.4%; in assay [3] it was 16.6%; in assay [4], 19.6%; in assay [5] it was 44.5%; in assay [6], 20.7%.

For `O=S(=O)(Cl)c1cc(Cl)ccc1Cl`, the growth inhibition in assay [1] was 24.8%; in assay [2], -19.8%; in assay [3] it was -17.1%; in assay [4] it was -72.2%; in assay [5], -3.6%; in assay [6], -4.1%.

For the compound `CC1=CC(=O)OC1=O`, the growth inhibition was 4.9% in assay [1]; 15% in assay [2]; 2.15% in assay [3]; 8.9% in assay [4]; 5.9% in assay [5]; 22% in assay [6].

For `CC1CC/C(=C\c2ccccc2)C(=O)/C1=C/c1ccccc1` (centres undefined), the growth inhibition in assay [1] was 22.2%; in assay [2] it was -11.1%; in assay [3], 13.8%; in assay [4] it was 9.45%; in assay [5], 30.2%; in assay [6] it was 28.8%.

With `CC(C)=Nn1cnc(C(=N)C#N)c1N`, the growth inhibition was 22.9% in assay [1]; 3.5% in assay [2]; -0.9% in assay [3]; 14.5% in assay [4]; 4.8% in assay [5]; -7.45% in assay [6].

As for `CCCCSC(CC(O)C(O)COC(=O)c1ccc([N+](=O)[O-])cc1)SCCCC` (centres undefined), the growth inhibition in assay [1] is -12.1%; in assay [2], 1.95%; in assay [3], 2.7%; in assay [4], 13%; in assay [5] it was -4.85%; in assay [6], -5.85%.

Take `O=C1OC2C(Cl)C3CC1C2C3` (centres undefined): the growth inhibition in assay [1] was -12.2%; in assay [2], -9.6%; in assay [3], -22.3%; in assay [4], -13.2%; in assay [5], 4.65%; in assay [6] it was -31.4%.

For `Cc1nc(C(Cl)(Cl)Cl)nc(C(Cl)(Cl)Cl)n1`, the growth inhibition was 19.9% in assay [1]; 47% in assay [2]; 27.2% in assay [3]; 9% in assay [4]; 18.4% in assay [5]; 20.4% in assay [6].

For `O=C1c2ccccc2C(=O)c2c(Cl)cccc21`, the growth inhibition in assay [1] is 56.6%; in assay [2], 4.7%; in assay [3], -19.2%; in assay [4], -39.5%; in assay [5], -9.35%; in assay [6], 7.35%.

Regarding `CCN(CC)CC(O)Cn1cnc2c(=S)nc[nH]c21` (centres undefined), the growth inhibition was 8.7% in assay [1]; -4.05% in assay [2]; -3.45% in assay [3]; 4.9% in assay [4]; 1.45% in assay [5]; -4.45% in assay [6].

For the compound `CCCCCCCCCCCCOc1ccc(Sc2ccc(OCCCCCCCCCCCC)cc2C)c(C)c1`, the growth inhibition was -16.2% in assay [1]; -8.05% in assay [2]; -0.95% in assay [3]; -26.2% in assay [4]; 6.35% in assay [5]; -11.2% in assay [6].

For `COC1=CC(=C(c2ccc(O)c(OC)c2)c2ccc(O)c(OC)c2)C=CC1=O`, the growth inhibition is -2.75% in assay [1]; -6.95% in assay [2]; -2.55% in assay [3]; 4.4% in assay [4]; -22.4% in assay [5]; -31.9% in assay [6].
